# According to PubChem BioAssay (Tox21):
# Unmarked numbers belong to inactive results. A call without a number means that no potency is given here. Calls of active or inactive are those of the source. Calls follow the shape of the dose curve; as a rule, active = well fitted curve in the direction sought with a large enough effect in the repeat runs; inconclusive = weak or mixed curves; inactive = flat fitted curve, though single readings scatter.
# Assay: qHTS assay to test for compound auto fluorescence at 460 nm (blue) in HepG2 cell free culture (AID 720685)
# Details: Cell-free culture medium, blue autofluorescence 405/460 nm; series mostly up to 91.3 µM
# Excerpt: U.S. Tox21 Program National Center for Advancing Translational Sciences [NCATS] NIH Chemical Genomics Center [NCGC] U.S. Environmental Protection Agency [EPA] National Institutes of Environmental Health Sciences [NIEHS] National Toxicology Program [NTP] U.S. Food and Drug Administration [FDA] Tox21 Assay Overview: Compound auto fluorescence often interferes with screening of the compound library against various biological targets and signaling pathways. Some of these compounds may have fluorophoric properties. Such properties may interfere with the assay outputs resulting in false positives and/or negatives. To decrease such complications and ensure the compound activities are relevant in terms of biological response, the Tox21 10K compound library was screened for auto fluorescence. From the fluorophores used as reporter signals in our screening assays, the auto fluorescence equivalencies of compounds against three fluorophores have been evaluated: Triamterene, Fluorescein and Rose Bengal sodium for blue, green and red fluorescence, respectively. The fluorescence intensities were measured using Excitation/Emission wavelengths at 405/460nm, 485/535nm and 540/590nm for blue, green and red labels, respectively. This assay includes the blue fluorescence data.
# Tox21 Assay Protocol Summary: 5 uL of culture medium (MEM containing 10% FBS) per well was dispensed into black wall/clear bottom 1536-well plates using a Multidrop Combi Dispenser (ThermoFisher Scientific, Waltham, MA). After 23 nL compound or DMSO vehicle was transferred into assay plate by a pintool work station (Kalypsys, San Diego, CA), fluorescence intensities in the assay plates were measured by an Envision (PerkinElmer, Shelton, CT) plate reader using three labels for measuring blue, green and red fluorescence at […] 460, 535 and 590nm respectively.
SMILES,Potency,"fluorescence, % of fluorescent control"
C=C(C)C(=O)OC(C)C,inactive,–
COc1ccc2[nH]c(S(=O)Cc3ncc(C)c(OC)c3C)nc2n1 (stereo not given),inactive,–
Cc1ccc(C(N)=O)cc1N,inactive,–
COCCO,inactive,–
CCCCC(CC)(CO)CO,inactive,–
COc1cc(C(C)(C)C)c(O)c(C(C)(C)C)c1,inactive,–
Nc1cnn([C@@H]2O[C@H](CO)[C@@H](O)[C@H]2O)c(=O)n1,inactive,–
CC(=O)c1c(C)c([N+](=O)[O-])c(C(C)(C)C)c([N+](=O)[O-])c1C,inactive,–
CCCCCCCCCCCCCCC1CO1 (stereo not given),inactive,–
CC1(C)CCC(C)(C)c2cc(NC(=O)c3ccc(C(=O)O)cc3)ccc21,inactive,–
C1CCC2OC2C1 (stereo not given),inactive,–
S=C(S)NCCNC(=S)S,inactive,–
Cc1ncsc1CCO,inactive,–
O=C(O)C(c1ccc(Cl)cc1)c1ccc(Cl)cc1,inactive,–
Cc1cccc(OCCOc2cccc(C)c2)c1,inactive,–
O=c1[nH]cnc2ccccc12,inactive,–
Cc1ccc(O)c([C@H](CCN(C(C)C)C(C)C)c2ccccc2)c1,inactive,–
C1=Cc2ccccc2C1,inactive,–
C#CCOC(=O)[C@@H](C)Oc1ccc(Oc2ncc(Cl)cc2F)cc1,inactive,–
CCCCCCCCCC=O,inactive,–

SMILES,Potency,"fluorescence, % of fluorescent control"
Oc1ccc(O)c2c(O)cccc12,inactive,–
Oc1ccc2c(c1)OCO2,inactive,–
SC1CCCC1,inactive,–
CCCCCCCC/C=C\CCCCCCCC(N)=O,inactive,–
N#Cc1cc2ccccc2c2ccccc12,inactive,–
CNCC[C@@H](Oc1ccccc1C)c1ccccc1,inactive,–
Nc1nc(N)c(-c2ccccc2)s1,inactive,–
Cn1c(=O)c2c(ncn2CC(O)CO)n(C)c1=O (stereo not given),–,-0.106% [at 18.6 µM]
ClC(Cl)(Cl)c1ccc(C(Cl)(Cl)Cl)cc1,inactive,–
NCCCOCCOCCOCCCN,inactive,–
O=C(O)C1CCC(C(=O)O)CC1 (stereo not given),inactive,–
CCN(CC)CCOc1ccc2c(c1)C(=O)c1cc(OCCN(CC)CC)ccc1-2,inactive,–
NC1CCN(c2nc3c(cc2F)c(=O)c(C(=O)O)cn3-c2ccc(F)cc2F)C1 (stereo not given),inactive,–
CCN(CC)C(C)CN1c2ccccc2Sc2ccccc21 (stereo not given),–,0.0011% [at 18.6 µM]
C=CC(C)(CCC=C(C)C)OC(=O)c1ccccc1 (stereo not given),inactive,–
CC(C)NCC(O)COc1ccc(CC(N)=O)cc1 (stereo not given),inactive,–
OC(CCN1CCCCC1)(c1ccccc1)C1CCCCC1 (stereo not given),inactive,–
Cc1ccc(C(=O)C(C)CN2CCCCC2)cc1 (stereo not given),inactive,–
O=C(O)COC(=O)Cc1ccccc1Nc1c(Cl)cccc1Cl,–,0.0872% [at 18.6 µM]
NCCCN(CCO)CCO,inactive,–
